Screening data as filed in PubChem BioAssay.
HP1b chromo inh – inhibitors of HP1-beta chromodomain binding to methylated histone tails | P83916 | AlphaScreen HP1-beta / biotin-H3K9me3 peptide binding | Potency, µM (titrated, usually from 114 µM), hits mostly inhibitors | 390,000 tested, 0.56% active | AID 540317; further: nearly all actives have a fitted effect of over 70% in size
Target sequence (P83916 whole entry, looked up): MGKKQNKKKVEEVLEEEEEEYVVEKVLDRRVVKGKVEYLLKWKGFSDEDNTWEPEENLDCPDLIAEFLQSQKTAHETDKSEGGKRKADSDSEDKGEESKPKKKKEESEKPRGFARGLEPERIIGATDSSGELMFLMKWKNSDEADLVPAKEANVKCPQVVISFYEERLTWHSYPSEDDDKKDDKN
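AlphaScreen: HP1-beta (50 nM) preformed 30 min with biotin-H3(1-18)K9me3 peptide (50 nM) in PBS pH 7.4, 0.01% Tween-20. Compound added for 30 min at RT, then streptavidin donor/nickel chelate acceptor beads (10 ug/mL) for 30 min.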
JMJD2A Tudor – JMJD2A Tudor domain (human) inhibition; AlphaScreen JMJD2A-Tudor / H3K4me3 peptide binding; AID 504339; 390,000 tested, 4.4% active; Potency, µM (series often up to 114 µM), most hits filed as inhibitors; further: nearly all actives have a fitted effect of over 50% in size
L3MBTL1 inh-1 – L3MBTL1 (human) inhibition. AID 485360. 230,000 tested, 0.66% active. Potency, µM (top dose mostly 57.1 µM), hits mostly inhibitors. Q9Y468. AlphaScreen L3MBTL1–H3K9me1 peptide binding; further: nearly all actives have a fitted effect of over 60% in size
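AlphaScreen proximity signal between nickel-chelate acceptor and streptavidin donor beads (final 10 ug/mL) reports binding of 50 nM L3MBTL1 to 75 nM biotin-H3 K9me1 peptide; complex incubated with compounds 30 min at room temperature; cefsulodin titration as control.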
VDR inhibitor – inhibitors of human vitamin D receptor. P11473. VDR-SRC2-3 peptide fluorescence polarization, 2 h. Potency, µM, hits mostly inhibitors. 400,000 tested, 0.93% active
Target sequence (P11473 whole entry, looked up): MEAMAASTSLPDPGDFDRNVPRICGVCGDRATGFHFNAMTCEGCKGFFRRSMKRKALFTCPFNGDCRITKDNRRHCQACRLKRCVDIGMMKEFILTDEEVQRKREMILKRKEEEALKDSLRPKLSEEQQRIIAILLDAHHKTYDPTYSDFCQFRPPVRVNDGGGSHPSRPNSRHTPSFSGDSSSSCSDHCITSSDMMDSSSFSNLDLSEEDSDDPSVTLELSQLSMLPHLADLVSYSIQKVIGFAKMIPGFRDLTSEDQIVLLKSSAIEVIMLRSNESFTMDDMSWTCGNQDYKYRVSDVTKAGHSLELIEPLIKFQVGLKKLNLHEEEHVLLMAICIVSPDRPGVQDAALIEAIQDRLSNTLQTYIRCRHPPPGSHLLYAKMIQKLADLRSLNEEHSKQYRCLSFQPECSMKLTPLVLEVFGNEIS
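VDR–SRC2-3 interaction, FP format. Cmpds 23 nl via pintool, brief spin, 2 h ambient incubation.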
BAZ2B inh – BAZ2B (human) inhibition | Q9UIF8 | AlphaScreen BAZ2B-H3K14Ac peptide displacement | Potency, µM (highest dose often 114 µM), hits mostly inhibitors | 360,000 tested, 4.4% active | AID 504333; further: nearly all actives have a fitted effect of over 60% in size
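Inhibition is scored as reduced AlphaScreen emission. The BAZ2B/b-H3(5-23)K14Ac complex (50 nM each) in PBS pH 7.4, 0.01% Tween-20 meets compound (up to 110 uM) for 30 min at RT before bead addition.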
PLK1 PBD block – inhibitors of human PLK1 polo-box domain binding; 360,000 tested, 2.8% active; Plk1 PBD binding of FITC phosphopeptide, fluorescence polarization; P53350; Potency, µM, usual class: inhibitors; further: series mostly up to about 57 µM; nearly all actives have a fitted effect of over 65% in size
L3MBTL1 inh-2 – L3MBTL1 binding inhibition validated. shares compounds with L3MBTL1 inh-1. L3MBTL1 methyl-lysine binding inhibition, biochemical qHTS. Potency, µM, hits mostly inhibitors. 500 tested, 91% active; further: nearly all actives have a fitted effect of over 70% in size
AlphaScreen ctr2 – interferes with AlphaScreen signal in L3MBTL1 counterscreen; shares compounds with L3MBTL1 inh-1; AlphaScreen counterscreen, signal inhibition; Potency, µM (top dose mostly 57.1 µM), usual class: inhibitors; 500 tested, under 10 active; AID 602224
ME-1 prolif – inhibitors of ME-1 leukemia cell proliferation, CBFb-RUNX1 project; 140 tested, 20% active; ME-1 cell proliferation, ATP luminescence, 48 h; Potency, µM (doses to about 56.1 µM), actives largely listed as inhibitors; AID 504370; shares compounds with BAZ2B inh
TbPYK inh – confirmation of Trypanosoma brucei pyruvate kinase inhibitors; recombinant TbPYK, Kinase-Glo ATP luminescence; Potency, µM (highest dose often 76.9 µM), usual class: inhibitors; shares compounds with PLK1 PBD block; 890 tested, 67% active; further: nearly all actives have a fitted effect of over 70% in size
TbPYK ADP-Glo – orthogonal confirmation of Trypanosoma brucei pyruvate kinase inhibitors; shares compounds with PLK1 PBD block; 890 tested, 62% active; AID 720584; Potency, µM (titrated, usually from 76.9 µM), most hits filed as inhibitors; recombinant TbPYK, ADP-Glo luminescence, 60 min; further: nearly all actives have a fitted effect of over 75% in size
A number is an active result; . = inactive; ? = inconclusive; / = no result shown. Only some compounds are listed: those with a hit (about 6.9% of all), similar ones and a draw of the others. The call rests on the fitted dose curve; in most records, active means well fitted curve in the direction sought with a large enough effect; inconclusive means small, poorly fitted or top-dose-only effect, or another doubt; inactive means no such curve, though single readings can be large; an effect the other way counts as inactive or inconclusive.

SMILES	HP1b chromo inh	JMJD2A Tudor	L3MBTL1 inh-1	VDR inhibitor	BAZ2B inh	PLK1 PBD block	others
CCC1OC(=O)CC(O)C(C)[C@@H](O[C@@H]2OC(C)[C@H](O[C@@H]3C[C@@](C)(O)C(O)C(C)O3)C(N(C)C)C2O)[C@H](CC=O)CC(C)C(=O)/C=C/C(C)=C/[C@@H]1COC1OC(C)C(O)C(OC)[C@@H]1OC (some centres not stated)	/	/	/	.	/	/
Cc1ccccc1CN1CCN(c2ccc(Cl)cc2)CC1	.	3.98µM	.	.	?	.
COc1cc(N)ccc1Cc1ccc(N)cc1OC	.	79.4µM	.	.	/	.
CN(C)CCO	/	/	/	.	/	/
Cc1cc(N2CCCC2)ccc1C=C(C#N)C#N	.	.	/	?	.	?
Oc1c(Cl)cc(Cl)cc1CN1CCN(Cc2ccccc2)CC1	.	.	.	.	?	.
O=C(Oc1ccccc1)N1CCC2(CCCN(C(c3ccccc3)c3ccccc3)C2)CC1	/	/	/	.	/	/
CCCCC/C=C\C/C=C\C/C=C\C/C=C\CCCC(=O)Nc1ccc(O)cc1C	/	/	/	.	/	/
COc1ccc(OCC(=O)N2CCN(CC3CC4C=CC3C4)CC2)cc1 (configuration not stated)	?	5.6µM	.	.	50µM	.
CCOc1ccc(NC(=O)C2CCCN2C(=O)Oc2ccccc2)cc1 (configuration not stated)	.	?	/	.	.	.
O=S(c1ccccc1)c1ccccc1	.	.	/	.	/	.
Cc1cc(/C=C2\C(=O)NC(=O)N(Cc3ccco3)C2=O)c(C)n1-c1ccc(C(=O)O)cc1	?	.	28µM	.	50µM	?	L3MBTL1 inh-2=13;AlphaScreen ctr2=.
CCCCNC(=O)Oc1c(Br)cc2sc(=O)oc2c1Br	/	/	/	/	50µM	/	ME-1 prolif=?
Cc1ccccc1-n1c(C)cc(/C=C2/C(=O)NC(=O)N(Cc3ccco3)C2=O)c1C	.	28.2µM	.	.	?	.
CCC(=O)N1N=C(c2c(O)n(C)c(=O)n(C)c2=O)CC1c1ccccc1 (configuration not stated)	.	.	.	.	.	.
O=C1NC(=S)N(c2ccc(Cl)cc2)C(=O)/C1=C/N1CCN(C(=O)c2ccco2)CC1	.	.	.	.	.	?
CN1C(=O)C(=Cc2cn(CC#N)c3ccccc23)C(=O)N(C)C1=O	.	.	/	.	.	1.19µM
O=C1NC(=O)N(Cc2ccc(F)cc2)C(=O)/C1=C\c1ccoc1	?	79µM	20µM	.	50µM	2.7µM	L3MBTL1 inh-2=7.5;AlphaScreen ctr2=.
N#Cc1cccc(NC(=O)N2CC3(CCN(C(=O)Oc4ccccc4)CC3)C2)c1	/	/	/	.	/	/
CN1CCC(N2CC3CC(C2)c2cccc(=O)n2C3)CC1 (configuration not stated)	.	.	40µM	.	.	.	L3MBTL1 inh-2=27;AlphaScreen ctr2=.
Cc1cc2c(cc(C(=O)N3CCC(C(=O)NC4CCCC4)CC3)n2Cc2c(F)cccc2Cl)o1	.	?	/	.	?	.
CC1O[C@@H](O[C@@H]2C(O)C[C@H](O[C@@H]3C(O)C[C@@H](OC4CC[C@@]5(C)C6CC[C@]7(C)C(C8=CC(=O)OC8)CC[C@@]7(O)C6CC[C@@H]5C4)OC3C)OC2C)CC(O)[C@H]1O (some centres not stated)	/	/	/	.	/	/
CCCCc1ccc(C(=O)O)nc1	.	.	8.9µM	.	4µM	.	ME-1 prolif=?
O=C1NC(=S)N(C2CC2)C(=O)/C1=C/c1ccc2c(c1)CCN2CCCCl	?	45µM	32µM	.	32µM	1.5µM	L3MBTL1 inh-2=4.2;AlphaScreen ctr2=.;TbPYK inh=6.3µM;TbPYK ADP-Glo=?
CCOC(=O)[C@]12Cc3cc(Cl)ccc3[C@H]1N(Cc1ccccc1)C(=O)c1ccccc12	.	.	/	.	/	.
SMILES	HP1b chromo inh	JMJD2A Tudor	L3MBTL1 inh-1	VDR inhibitor	BAZ2B inh	PLK1 PBD block	others
CCOc1ccc(N2C(=O)/C(=C/c3ccc(C)o3)C(=O)NC2=S)cc1	?	25µM	22µM	?	?	4.7µM	L3MBTL1 inh-2=2.7;AlphaScreen ctr2=.
Cn1c(-c2ccccc2)c(P(=S)(c2ccccc2)c2ccccc2)c2ccccc21	/	.	/	/	/	/
COC(=O)C1=C(c2cc3ccccc3o2)C[C@@H]2CC[C@H]1N2C(=O)NC(C)C	.	39.8µM	/	.	/	.
Cc1cc(/C=C2\C(=O)NC(=O)N(Cc3ccccc3)C2=O)c(C)n1-c1ccc(Cl)c(C(=O)O)c1	.	45µM	4.5µM	.	32µM	6µM	L3MBTL1 inh-2=0.75;AlphaScreen ctr2=.
Cc1cccc(-n2c(O)c(/C=N/Nc3nc4c(c(=O)n(C)c(=O)n4C)n3C)c(=O)[nH]c2=S)c1	.	?	.	.	?	?	ME-1 prolif=.
Cc1ccc(CCNC(=O)Cn2nc(C)c3c(C)n(-c4ccc(C)cc4)nc3c2=O)cc1	.	.	/	.	?	/
Cc1c(C(=O)c2cccc3ccccc23)c2cccc3c2n1[C@@H](CN1CCOCC1)CO3	/	/	/	.	/	/
CCn1nc(-c2ccccc2)nc2c(=O)n(C)c(=O)nc1-2	.	.	0.71µM	.	.	?	ME-1 prolif=11µM
CN(N=O)c1cc(O)ccc1O	?	6.3µM	/	45µM	/	/	ME-1 prolif=40µM
CC(C)(O)[C@@H]1C2OC(=O)[C@@H]1[C@]1(O)C[C@H]3O[C@]34C(=O)O[C@H]2[C@]14C	/	/	/	.	/	/
CCOc1ccccc1CN(CCc1ccc2c(c1)OCO2)Cc1ccc(CC)cc1	?	5.01µM	/	.	39.8µM	/
CC(C)NC(=O)C(C)N1CCN(S(=O)(=O)c2ccc3ccccc3c2)CC1 (configuration not stated)	40µM	3.2µM	/	.	56µM	.
Clc1c(Cl)c(Cl)c(Cl)c(Cl)c1Cl	/	/	/	.	/	/
Cc1cc(/C=C2\C(=O)NC(=O)N(Cc3ccccc3Cl)C2=O)c(C)n1-c1ccc(C(=O)O)cc1	71µM	?	28µM	?	50µM	11µM	L3MBTL1 inh-2=5.3;AlphaScreen ctr2=.
